Laboratory results taken from PubChem BioAssay.
Active and inactive are the calls of the source. Unless noted, how the calls were made is not given here.

Key:
[1] = compounds binding Alexa647 anti-His antibody – biochemical, small-molecule microarray, 635 nm fluorescence, artefact control for SMM control protein annotation, primary screen (AID 1128); details: higher = more signal;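 further: score merges feature fluorescence with signal-to-noise for each printed compound spot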
[2] = tested on: Human papillomavirus type 1a E7 protein (residues 1-88); assay: HPV1a E7 small-molecule binders, primary screen, biochemical, small-molecule microarray, residues 1-88, 635 nm (AID 1129); details: small-molecule microarray binding, fluorescence 635 nm; higher = more signal
[3] = target: Focal adhesion kinase 1 (Homo sapiens) (UniProt Q05397); assay: PTK2 protein binding on printed compound slides – biochemical, small-molecule microarray, 635/667 nm fluorescence, BSA, DTT, primary screen (AID 1130); details: 635 nm fluorescence, higher = more signal;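 further: composite of spot emission at 667 nm and signal to noise over triplicate slides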
Chain of Focal adhesion kinase 1 (Homo sapiens) (Q05397 whole entry, looked up): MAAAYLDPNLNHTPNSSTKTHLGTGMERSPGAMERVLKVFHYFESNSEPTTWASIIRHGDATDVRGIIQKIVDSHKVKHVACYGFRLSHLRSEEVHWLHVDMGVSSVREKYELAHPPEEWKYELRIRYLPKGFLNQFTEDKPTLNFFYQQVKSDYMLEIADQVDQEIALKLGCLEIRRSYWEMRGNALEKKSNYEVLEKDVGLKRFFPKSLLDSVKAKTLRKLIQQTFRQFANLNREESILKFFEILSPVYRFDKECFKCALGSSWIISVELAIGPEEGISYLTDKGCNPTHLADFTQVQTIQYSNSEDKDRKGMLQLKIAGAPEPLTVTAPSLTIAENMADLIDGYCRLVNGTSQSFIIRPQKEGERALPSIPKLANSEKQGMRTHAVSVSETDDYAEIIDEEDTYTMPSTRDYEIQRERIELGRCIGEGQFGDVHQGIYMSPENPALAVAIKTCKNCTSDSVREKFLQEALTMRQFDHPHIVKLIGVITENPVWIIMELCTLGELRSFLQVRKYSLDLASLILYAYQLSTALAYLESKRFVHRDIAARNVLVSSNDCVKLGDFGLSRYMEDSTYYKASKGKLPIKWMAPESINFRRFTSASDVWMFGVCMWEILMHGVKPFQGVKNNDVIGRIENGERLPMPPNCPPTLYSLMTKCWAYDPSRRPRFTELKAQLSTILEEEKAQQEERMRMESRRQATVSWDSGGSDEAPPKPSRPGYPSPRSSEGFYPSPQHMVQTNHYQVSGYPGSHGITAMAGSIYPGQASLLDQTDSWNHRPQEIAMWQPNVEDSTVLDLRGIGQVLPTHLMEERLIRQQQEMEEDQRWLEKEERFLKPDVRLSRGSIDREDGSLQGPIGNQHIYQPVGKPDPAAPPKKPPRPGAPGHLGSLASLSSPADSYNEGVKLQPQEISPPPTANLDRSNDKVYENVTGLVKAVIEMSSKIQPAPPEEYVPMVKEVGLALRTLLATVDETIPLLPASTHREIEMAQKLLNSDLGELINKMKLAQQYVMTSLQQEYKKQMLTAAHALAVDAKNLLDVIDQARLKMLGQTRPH

[4] = tested on: Fibrinogen (Alexa647-labelled); assay: Alexa647-fibrinogen binding to printed small molecules – biochemical, small-molecule microarray, 635/667 nm fluorescence, artefact control for SMM control-protein annotation, profiling panel (AID 1131); details: fibrinogen-A647 binding fluorescence, higher = more signal;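 further: z-score merges 667 nm fluorescence with per-spot signal-to-noise over triplicate slides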
[5] = target: Follistatin (Homo sapiens) (UniProt P19883); assay: FST protein binding to printed compounds – biochemical, small-molecule microarray, 635/667 nm fluorescence, primary screen (AID 1132); details: 635 nm fluorescence, higher = more signal
Chain of Follistatin (Homo sapiens) (P19883 whole entry, looked up): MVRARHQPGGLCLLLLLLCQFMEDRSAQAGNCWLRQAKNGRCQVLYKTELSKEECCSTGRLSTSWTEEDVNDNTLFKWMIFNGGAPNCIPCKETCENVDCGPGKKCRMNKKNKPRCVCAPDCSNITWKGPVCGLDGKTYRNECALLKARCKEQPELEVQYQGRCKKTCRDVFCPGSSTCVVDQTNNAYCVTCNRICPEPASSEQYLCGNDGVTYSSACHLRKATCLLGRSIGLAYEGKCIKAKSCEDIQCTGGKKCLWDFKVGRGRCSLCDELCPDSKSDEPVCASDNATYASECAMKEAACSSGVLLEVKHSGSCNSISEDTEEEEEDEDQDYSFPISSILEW

[6] = target: Fibroblast growth factor 2 (Homo sapiens) (UniProt P09038); assay: basic fibroblast growth factor binding to printed compounds – biochemical, small-molecule microarray, 635/667 nm fluorescence, primary screen (AID 1133); details: FGF2, fluorescence 635/667, higher = more signal
Chain of Fibroblast growth factor 2 (Homo sapiens) (P09038 whole entry, looked up): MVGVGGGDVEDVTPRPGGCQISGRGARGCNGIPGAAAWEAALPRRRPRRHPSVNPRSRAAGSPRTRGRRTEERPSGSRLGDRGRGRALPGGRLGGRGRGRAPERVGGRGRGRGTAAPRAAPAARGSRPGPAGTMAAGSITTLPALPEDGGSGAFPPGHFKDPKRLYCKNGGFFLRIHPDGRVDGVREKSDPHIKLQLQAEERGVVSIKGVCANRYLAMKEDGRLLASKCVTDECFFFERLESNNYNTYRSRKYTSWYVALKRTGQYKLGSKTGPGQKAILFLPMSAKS

[7] = JC-1 mitochondrial potential readout, lung cancer cells – cell-based, A549, JC-1 fluorescence, basal, 24 h, 100 nL, profiling panel (AID 1138); details: higher = more signal;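 further: A549 lung adenocarcinoma cells under basal conditions with no added stimulus; test concentration not given here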
[8] = tested on: Lefty1; assay: Lefty1 protein binding to printed compounds – biochemical, small-molecule microarray, 635/667 nm fluorescence, primary screen (AID 1139); details: fluorescence 635/667, higher = more signal
[9] = tested on: wheat germ agglutinin (Triticum aestivum), Alexa647-labelled; assay: Alexa647-WGA lectin binding to printed small molecules – biochemical, small-molecule microarray, 635/667 nm fluorescence, artefact control for SMM control-protein annotation, profiling panel (AID 1140); details: WGA-A647 binding, 635 nm fluorescence, higher = more signal;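 further: score merges 667 nm feature emission with signal to noise over triplicate slides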
[10] = target: Luciferin 4-monooxygenase (Photinus pyralis) (UniProt P08659); assay: inhibition of purified Photinus pyralis luciferase – biochemical, luminescence, purified enzyme, 2006 set, primary screen (AID 1141); details: purified firefly luciferase, SteadyGlo luminescence, 30 min; higher = more signal, called active from +8 up or from −8 down;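 further: cell-free assay with purified firefly luciferase at 100 ng per well in PBS; test concentration not given here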
Chain of Luciferin 4-monooxygenase (Photinus pyralis) (P08659 whole entry, looked up): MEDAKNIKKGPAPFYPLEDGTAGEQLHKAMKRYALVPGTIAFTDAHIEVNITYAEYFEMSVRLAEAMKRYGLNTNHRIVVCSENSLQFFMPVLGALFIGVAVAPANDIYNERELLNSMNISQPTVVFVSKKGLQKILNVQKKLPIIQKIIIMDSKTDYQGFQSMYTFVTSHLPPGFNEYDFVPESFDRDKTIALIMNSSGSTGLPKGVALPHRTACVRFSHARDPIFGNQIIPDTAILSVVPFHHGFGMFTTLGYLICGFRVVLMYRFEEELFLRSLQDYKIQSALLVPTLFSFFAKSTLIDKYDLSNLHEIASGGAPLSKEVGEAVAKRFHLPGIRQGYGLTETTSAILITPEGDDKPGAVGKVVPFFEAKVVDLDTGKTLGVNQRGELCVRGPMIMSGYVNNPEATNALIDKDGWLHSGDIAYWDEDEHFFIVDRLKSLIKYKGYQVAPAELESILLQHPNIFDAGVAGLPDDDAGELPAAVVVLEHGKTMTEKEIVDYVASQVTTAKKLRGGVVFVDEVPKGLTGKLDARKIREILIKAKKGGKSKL

[11] = tested on: Wnt5a (protein binding on small-molecule microarray); assay: small molecules binding Wnt5a protein – biophysical, small-molecule microarray, 635/667 nm fluorescence, primary screen (AID 1142); details: 635 nm fluorescence, higher = more signal;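 further: fluorescence read at 667 nm with signal to noise per printed feature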
[12] = ATP-based viability of Huh7 replicon cells – cell-based, CellTiter-Glo luminescence, basal, 48 h, cytotoxicity control for HCV replication inhibitor project, primary screen (AID 1143); details: higher = more signal, called active from +8 up or from −8 down;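 further: Huh7 hepatoma cells carrying a hepatitis C replication reporter with no stimulus; test concentration not given here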
[13] = Pseudomonas biofilm growth suppression – PAO1 strain, BacTiter-Glo luminescence, LB-PBS, primary screen (AID 1144); details: P. aeruginosa PAO1 biofilm, 12 h, higher = more signal
[14] = basal CRE-LacZ reporter activity in PC12 – cell-based, unstimulated, primary screen (AID 1145); details: no forskolin, luminescence, 4.5 h, higher = more signal, called active from +8 up or from −8 down
[15] = forskolin-driven CRE-LacZ activity in PC12 – cell-based, CRE-LacZ reporter, forskolin-stimulated, primary screen (AID 1146); details: luminescence, 4.5 h, higher = more signal, called active from +8 up or from −8 down;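 further: PC12 cells with 6xCRE LacZ reporter stimulated by forskolin 10 µM; beta-galactosidase reporter signal reflecting CREB driven transcription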
[16] = target: Streptavidin (Streptomyces avidinii) (UniProt P22629); assay: compounds binding control protein streptavidin – biophysical, small-molecule microarray, 635/667 nm fluorescence, artefact control for SMM compound annotation, primary screen (AID 1147); details: higher = more signal;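 further: signal reflects streptavidin binding to arrayed compounds as a control protein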
Chain of Streptavidin (Streptomyces avidinii) (P22629 whole entry, looked up): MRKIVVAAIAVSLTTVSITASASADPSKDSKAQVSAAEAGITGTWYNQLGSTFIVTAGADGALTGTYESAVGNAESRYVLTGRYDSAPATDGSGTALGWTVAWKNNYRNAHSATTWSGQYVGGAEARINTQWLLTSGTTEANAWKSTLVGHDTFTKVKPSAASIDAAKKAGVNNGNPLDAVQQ

[17] = probe aInhba binding on compound microarray – biochemical, small-molecule microarray, 635/667 nm fluorescence, primary screen (AID 1148); details: higher = more signal;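 further: score merges 667nm spot fluorescence with signal-to-noise for antibody binding to printed compounds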
[18] = target: Torsin-1A (Homo sapiens) (UniProt O14656); assay: TOR1A wild-type binding on microarray – cell lysate, small-molecule microarray, lysate, 635/667 nm, primary screen (AID 1149); details: COS7 hTOR1A-WT lysate, 635 nm fluorescence, higher = more signal
Chain of Torsin-1A (Homo sapiens) (O14656 whole entry, looked up): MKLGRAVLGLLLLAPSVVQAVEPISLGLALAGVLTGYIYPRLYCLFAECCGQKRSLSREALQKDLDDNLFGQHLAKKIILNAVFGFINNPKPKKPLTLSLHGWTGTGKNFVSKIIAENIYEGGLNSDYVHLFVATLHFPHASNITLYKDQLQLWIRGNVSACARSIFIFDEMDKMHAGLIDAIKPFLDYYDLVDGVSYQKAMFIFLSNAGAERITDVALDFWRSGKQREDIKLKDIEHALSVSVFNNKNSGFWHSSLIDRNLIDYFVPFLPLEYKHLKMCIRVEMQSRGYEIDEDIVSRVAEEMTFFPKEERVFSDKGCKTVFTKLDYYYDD

[19] = target: Torsin-1A (Homo sapiens) (UniProt O14656); assay: torsin A mutant lysate binding on microarrays – cell lysate, small-molecule microarray, COS7 lysate, 635/667 nm fluorescence, primary screen (AID 1150); details: COS7 hTOR1A mutant lysate, 635 nm fluorescence, higher = more signal;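 further: score pools 667 nm emission and signal to noise measuring lysate protein binding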
[20] = tested on: Sonic hedgehog protein (Shh); assay: Sonic hedgehog microarray binding compounds – biochemical, small-molecule microarray, 635/667 nm fluorescence, primary screen (AID 1151); details: 635 nm fluorescence, higher = more signal;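 further: Shh protein binding to compounds spotted on small-molecule microarray slides; score combines spot fluorescence intensity with signal-to-noise across triplicate slides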

| SMILES | composite z-score [1] | composite z-score [2] | composite z-score [3] | composite z-score [4] | composite z-score [5] | composite z-score [6] | z-score [7] | composite z-score [8] | composite z-score [9] | z-score [10] | composite z-score [11] | z-score [12] | z-score [13] | z-score [14] | z-score [15] | composite z-score [16] | composite z-score [17] | composite z-score [18] | composite z-score [19] | composite z-score [20] |
| --- | --- | --- | --- | --- | --- | --- | --- | --- | --- | --- | --- | --- | --- | --- | --- | --- | --- | --- | --- | --- |
| C=CCC(OC(C)=O)[C@@H]1[C@@H](N(Cc2ccc(-c3ccccc3)cc2)C(=O)c2cccc3ccccc23)c2cc(OCCCO)ccc2N1C(=O)c1ccc2ccccc2c1 (stereo not given in full) | -0.173 | 0.216 | 0.529 | 0.728 | 0.424 | -0.198 | 0.248 | 0.243 | 0.104 | 0.209 (inactive) | 0.0959 | -1.61 (inactive) | 0.41 (inactive) | -0.155 (inactive) | 0.108 (inactive) | 0.144 | 0.0219 | -0.0928 | 0.0249 | 0.156 |
| CCCC=C(CCC)[C@@H](NS(=O)(=O)c1ccc(Cl)cc1)c1ccccc1 | 1.12 | -0.382 | 0.884 | 0.522 | -0.883 | -0.919 | -0.576 | -1.17 | 0.303 | 1.8 (inactive) | 0.0207 | -2.29 (inactive) | -0.527 (inactive) | 0.197 (inactive) | 0.261 (inactive) | 0.489 | 0.0807 | -0.721 | -0.292 | -1.12 |
| COC(=O)C(CC#Cc1ccc2c(c1)[C@]1(C(=O)N2)[C@H](c2ccc(O)cc2)N2[C@H](c3ccccc3)[C@H](c3ccccc3)OC(=O)[C@H]2[C@@H]1C(=O)N1CCc2cc(OC)c(OC)cc2C1)C(=O)OC | 1.54 | 0.953 | -0.0453 | 0.742 | 1.36 | 1.17 | -0.654 | 1.54 | 0.384 | -0.0494 (inactive) | 0.294 | -0.26 (inactive) | 0.786 (inactive) | 0.918 (inactive) | 0.351 (inactive) | 0.455 | -0.101 | 0.966 | 0.48 | 1.31 |
| CN(C)CCCCNC(=O)[C@H]1C[C@H]2C(=O)N[C@@H](Cc3ccccc3)C(=O)N2[C@H]1c1cccc(OCCO)c1 | 0.807 | -0.562 | -0.0598 | -0.205 | 1.21 | 0.694 | -0.0938 | 0.365 | -0.0282 | 0.801 (inactive) | -0.113 | -0.307 (inactive) | -0.584 (inactive) | -1.07 (inactive) | -1.16 (inactive) | -0.203 | -0.128 | -0.163 | 0.59 | 0.878 |
| CCCC[C@H]1OB(O)C[C@H]2C1=C(COC)C[C@H]1C(=O)C=CC(=O)[C@H]12 | 0.51 | 0.215 | -0.0157 | 0.287 | 0.865 | 0.32 | 0.777 | 0.96 | 0.106 | -3.03 (inactive) | 0.269 | -1.06 (inactive) | -0.229 (inactive) | 10.7 (active) | 6.12 (inactive) | -0.045 | -0.0552 | 0.283 | -0.0615 | 1.63 |
| Cc1ccccc1C(O)C1C=CC2C(=O)N(c3ccccc3)C(=O)C2N1Nc1ccccc1F (stereo not given) | 2.08 | 1.22 | 0.622 | 1.06 | 1.01 | 0.624 | -0.932 | -0.245 | 1.15 | -0.782 (inactive) | 0.0624 | 0.198 (inactive) | -0.626 (inactive) | -1.09 (inactive) | -0.283 (inactive) | 1.14 | 0.0569 | 0.575 | 1.25 | -0.255 |
| COCCOC(=O)N1C(=O)[C@@]2(c3cc(C#CC4(O)CCCCCC4)ccc31)[C@H](C(=O)N1CCc3cc(OC)c(OC)cc3C1)[C@H]1C(=O)O[C@H](c3ccccc3)[C@H](c3ccccc3)N1[C@@H]2c1ccc(O)cc1 | 2.17 | 1.23 | 0.427 | 0.853 | 1.26 | 1.1 | -0.791 | 0.594 | 0.972 | -0.604 (inactive) | 0.869 | -1.83 (inactive) | 0.0231 (inactive) | 1.68 (inactive) | 8.06 (active) | 0.398 | 0.306 | 1.25 | 0.538 | 0.774 |
| O=C(NCCO)C1=C[C@H](Oc2ccccc2I)[C@@H](O)[C@H](NCc2ccc(F)cc2)C1 | -0.223 | -1.23 | -0.279 | -2.27 | 1.31 | 0.795 | -0.697 | 1.45 | -1.25 | 0.243 (inactive) | 0.273 | -2.8 (inactive) | 0.148 (inactive) | 4.56 (inactive) | 0.925 (inactive) | -0.743 | -0.197 | 0.693 | 1 | 2.08 |
| COc1ccc(NC(=O)O[C@H]2[C@H](OC(=O)Nc3ccc4c(c3)OCO4)[C@H](OC(=O)Nc3ccc4c(c3)OCO4)[C@@H](OC)O[C@@H]2CO)cc1 | 1.45 | 1.25 | 0.216 | 0.362 | 1.29 | 0.319 | 0.0258 | 0.293 | 0.8 | -6.52 (inactive) | 0.0873 | -2.42 (inactive) | 0.883 (inactive) | 0.456 (inactive) | -0.92 (inactive) | -0.0821 | -0.0131 | 0.207 | 1.91 | 0.725 |
| CC1(C)OC[C@@]23C=C(Br)[C@@H](C[C@H]12)[C@@]1(CO1)C3=O | 0.424 | 0.62 | 0.139 | 0.149 | 0.369 | 0.122 | 0.582 | 0.439 | 0.0477 | -0.0228 (inactive) | 0.0405 | 0.661 (inactive) | 0.844 (inactive) | 0.494 (inactive) | 0.925 (inactive) | -0.0131 | -0.0331 | 0.667 | 0.483 | 0.474 |
